“And” between values parts separate entries of the source, which are not always exact repeats. Identical values can stand only once. Inconclusive results are not listed. Values without a mark were called inactive. The source made the active and inactive calls. Calls follow the shape of the dose curve; as a rule, active = well fitted curve in either direction with a large enough effect (not every such curve was filed as active); inconclusive = small, poorly fitted or top-dose-only effect, or another doubt; inactive = flat fitted curve, though single readings scatter.
% is scaled to controls: 0 for no effect and ±100 for the full control effect.

The nature of this test: Stat Signaling Pathway (AID 446). The note with it: ME-180 (cervical carcinoma) SIE beta-lactamase reporter, IL-6 stimulated, 5 h; at 17.2 µM (top of the series) unless noted. The procedure: NCGC Assay Overview: The IL-6/STAT signaling pathway was assayed in ME-180 cervical carcinoma cells by a beta-lactamase reporter gene controlled by a STAT Inducible Element (SIE). This reporter is induced by IL-6 at 40 pM AC50 and inhibited by the pan JAK inhibitor, 2-(1,1-Dimethylethyl)-9-fluoro-3,6-dihydro-7H-benz[h]-imidaz[4,5-f]isoquinolin-7-one, at approximately 10 nM AC50. Plated cells were incubated overnight and on the following day, stimulated with 40 pM IL-6 for 5 hrs. The assay was screened at the AC50 of IL-6 activation to identify both inhibitors and activators of IL-6/STAT signaling.
NCGC Assay Protocol Summary: Cells were trypsinized, washed in assay medium (AM, OPTI MEM with 0.5% fetal bovine serum, 0.1 mM nonessential amino acids, 1 mM sodium pyruvate, 10mM HEPES pH 7.3, 100U/ml penicillin, and 100 ug/ml streptomycin) and suspended at 6 x 10e5/ml in AM. Approximately […] cells in 5 uL/well was dispensed into 1536 well plates and the cells were incubated overnight at 37 C. 23 nL of compound were delivered by a pin tool and 1 uL of IL-6 (40 pM final concentration in AM) was added. After centrifugation at 1000 rpm for less than a minute, plates were incubated at 37C for 5 hrs. One uL of detector mix (LiveBLAzerTM, Invitrogen) was added, the plates incubated at room temperature for 2.5 hrs, and fluorescence intensity at 460 and 530 nm emission was measured at 405 nm excitation by an Envision (Perkin Elmer) or Safire II (Tecan). Data were normalized by GeneData to the controls for AC90 stimulation (300 pM IL-6) and to AC90 inhibition (125 nM Jak inhibitor, 40 pM IL-6 in AM).
As to `CCc1cc(C(N)=S)ccn1`, the activity, negative = inhibition is -6.82%.

In the case of `COc1cc(NS(=O)(=O)c2ccc(N)cc2)nc(OC)n1`, the activity, negative = inhibition was 9.03% and -4.46%. For `CCOC(=O)c1ccc(OC(=O)CCCCCN=C(N)N)cc1`, the activity, negative = inhibition was -23.2%.

Take `Nc1nc(F)nc2c1ncn2[C@@H]1O[C@H](CO)[C@@H](O)[C@@H]1O`: the activity, negative = inhibition was 7.84%. Consider `CCCCOc1ccc(CC(=O)NO)cc1`, for which the activity, negative = inhibition is -9.96% and -7.15%. Consider `COC(=O)Nc1nc2ccc(Sc3ccccc3)cc2[nH]1`, for which the activity, negative = inhibition is 1.46% and -3.37%. Regarding `NS(=O)(=O)c1cc2c(cc1Cl)NC(C(Cl)Cl)NS2(=O)=O` (stereo not given), the activity, negative = inhibition was 2.72%. The same measure for `COc1ccc2c(c1)c(CC(=O)OCC(=O)O)c(C)n2C(=O)c1ccc(Cl)cc1`: 1.57% and -16%; for `Cc1cc(NS(=O)(=O)c2ccc(N)cc2)no1`: 2% and 5.36%; for `COc1cnc(NS(=O)(=O)c2ccc(N)cc2)nc1`: -4.71%. For the compound `Cn1c(=O)c2c(ncn2CC(O)CO)n(C)c1=O` (stereo not given), the activity, negative = inhibition is 1.2%.

As to `Cc1ccc(S(=O)(=O)N[C@@H](Cc2ccccc2)C(=O)CCl)cc1`, the activity, negative = inhibition is -65.8% [at 38 µM] (active).

As for `CC(C)(Sc1cc(C(C)(C)C)c(O)c(C(C)(C)C)c1)Sc1cc(C(C)(C)C)c(O)c(C(C)(C)C)c1`, the activity, negative = inhibition is 5.26%.

`OCc1ccc(-c2nn(Cc3ccccc3)c3ccccc23)o1`: the activity, negative = inhibition is -17.6% [at 38 µM]. Consider `NC(N)=NC(N)=NCCc1ccccc1`, for which the activity, negative = inhibition was 9.3% and 14.4%. As for `COc1ccc2cc3[n+](cc2c1OC)CCc1cc2c(cc1-3)OCO2`, the activity, negative = inhibition was -1.52%. Turning to `N[C@@H](C(=O)N[C@@H]1C(=O)N2C(C(=O)O)=C(Cl)CS[C@H]12)c1ccccc1`, the activity, negative = inhibition is 1.22%.

For `Nc1[nH]c(=O)ncc1F`, the activity, negative = inhibition was -4.22%.

Take `Cc1ncc([N+](=O)[O-])n1CCO`: the activity, negative = inhibition was 4.79% and 0.586%. In the case of `NNC(=O)c1ccncc1`, the activity, negative = inhibition is 3.44% and 12.3%.

As to `CC(=O)[C@H]1CC[C@H]2[C@@H]3CCC4=CC(=O)CC[C@]4(C)[C@H]3CC[C@]12C`, the activity, negative = inhibition was 2.68%.

Take `Clc1ccccc1CN1CCc2sccc2C1`: the activity, negative = inhibition was 1.54% and 0.607%. The same measure for `CCn1cc(C(=O)O)c(=O)c2cc(F)c(N3CCNCC3)nc21`: 4.75% and 1.14%.

Take `CC1=NN(c2ccccc2)C(=O)C1`: the activity, negative = inhibition is -2.54%. In the case of `N=C(N)c1ccc(OCCCCCOc2ccc(C(=N)N)cc2)cc1`, the activity, negative = inhibition was 15.4%. As to `CCC(=O)O[C@]1(C(=O)CCl)[C@@H](C)C[C@H]2[C@@H]3CCC4=CC(=O)C=C[C@]4(C)[C@@]3(F)[C@@H](O)C[C@@]21C`, the activity, negative = inhibition was -5.77%. On to `Cc1cccc(Nc2ccncc2S(=O)(=O)NC(=O)NC(C)C)c1`, for which the activity, negative = inhibition is -16.6%.

For the compound `COC(=O)Nc1nc2ccc(C(=O)c3ccccc3)cc2[nH]1`, the activity, negative = inhibition was -12.3% and -12%. With `CC[C@H](C)C(=O)O[C@H]1C[C@@H](C)C=C2C=C[C@H](C)[C@H](CC[C@@H]3C[C@@H](O)CC(=O)O3)[C@H]21`, the activity, negative = inhibition is -3.85%. Turning to `CCN(CC)CC#CCOC(=O)C(O)(c1ccccc1)C1CCCCC1` (stereo not given), the activity, negative = inhibition was 0.633%. The same measure for `COc1cc([C@@H]2c3cc4c(cc3[C@H](O)[C@H]3COC(=O)[C@H]23)OCO4)cc(OC)c1OC`: 6.38%. As to `CCn1cc(C(=O)O)c(=O)c2cc(F)c(N3CCNCC3)cc21`, the activity, negative = inhibition is 1.48% and 7%.

Take `COc1ncnc(NS(=O)(=O)c2ccc(N)cc2)c1OC`: the activity, negative = inhibition was -3.42%.

For the compound `C1CCC(C(CC2CCCCN2)C2CCCCC2)CC1` (stereo not given), the activity, negative = inhibition was 5.25%. In the case of `NC(=O)c1cccc(N)c1`, the activity, negative = inhibition is 1.75% [at 38 µM]. `Cc1noc(NS(=O)(=O)c2ccc(N)cc2)c1C`: the activity, negative = inhibition is 7.81% and 5.09%. On to `Cc1nnc(NS(=O)(=O)c2ccc(N)cc2)s1`, for which the activity, negative = inhibition was 0.539% and 1.42%. As for `COc1ccccc1OCC(O)COC(N)=O` (stereo not given), the activity, negative = inhibition was 6.13%. Turning to `O=C(O)c1cccnc1`, the activity, negative = inhibition was 3.94%.

For the compound `O=C(O)c1cn(C2CC2)c2cc(N3CCNCC3)c(F)cc2c1=O`, the activity, negative = inhibition was 11.7%.
